From PubChem BioAssay
aSyn 5UTR act: Activators working through SNCA 5'UTR binding (MLPCN). AID 1814. activity score, % (tested at 7.5 µM), hits read low. 300,000 compounds, 7.1% hits. alpha-synuclein 5'UTR reporter, activators screen; in the data active means activity score below about -60%
Active calls of the source: *. The list is a sample of the results.

SMILES | aSyn 5UTR act
Cc1ccc(NC(=O)c2cc(-c3ccccc3O)n[nH]2)cc1Cl | -110*
Cc1c(C(=O)OC2CCCC2C)[nH]c2c1C(=O)CCC2 (stereo unspecified) | -92*
CCOC(=O)C1(Cc2ccc(OC)cc2)CCN(C(=O)c2ccc3[nH]ccc3c2)CC1 | -127*
Cc1c(C(=O)Nc2ccc3c(c2)CCC3)cccc1[N+](=O)[O-] | -204*
Cc1nc(NC(=O)/C=C/c2ccco2)sc1C | -199*
O=C(/C=C/c1ccc(Cl)cc1)NCc1ccco1 | -87*
Cc1csc(NC(=O)c2cccs2)n1 | -112*
Cc1ccc(/C=C/C(=O)Nc2nccs2)o1 | -157*
CC(C)(C)NC(=O)Nc1ccc(Br)cc1 | -138*
CCCCOc1ccc(N2C(=O)CC(N(O)c3ccccc3)C2=O)cc1 (stereo unspecified) | -85*
COc1ccc(NC(=O)c2ccccn2)cc1 | 75
Cc1cc(C)cc(N(C(=O)c2cc3ccccc3oc2=O)C2C=CS(=O)(=O)C2)c1 (stereo unspecified) | -126*
O=C(Nc1nnc(C2CCCO2)s1)c1cccs1 (stereo unspecified) | -90*
Cn1cc(/C=C/c2cc[n+](C)cc2)c2cc(Cl)ccc21 | 64
COc1ccccc1OCc1cc(C(=O)N2CCCC(OCc3cccnc3)C2)no1 (stereo unspecified) | -134*
C/C(=N/NC(=O)c1ccco1)c1ccc(NC(=O)c2ccc(F)cc2)cc1 | -109*
Cc1nc2ccccc2c(=O)n1/N=C/c1ccc([N+](=O)[O-])o1 | -64*
O=C(NCc1ccco1)Nc1ccc2nsnc2c1 | -76*
Oc1c(CN2CCOCC2)cc(COCc2ccccc2)c2cccnc12 | 114
COc1ccc(OCc2cc(C(=O)NC(C)c3csc(C)n3)no2)c(Cl)c1 (stereo unspecified) | -119*
Cc1ccc2c3c([nH]c2c1C)-c1nonc1CC3 | -107*
COC(=O)c1ccc(NC(=O)Nc2ccc(F)cc2)cc1 | -141*
Nc1c(C(=O)Nc2ccccc2Cl)nnn1-c1ccc2c(c1)OCCO2 | -216*
O=C1N=C(N2CCCCC2)S/C1=C\c1cn[nH]c1-c1ccccc1 | -78*
CCCCSc1ccc2nc(-c3ccc(C#N)cc3)cn2c1 | -128*
SMILES | aSyn 5UTR act
O=C1C(c2ccccc2)=[N+]([O-])c2ccccc21 | -94*
C=C1C(=O)C=C2CN(C(=O)c3ccccc3)[C@@](Cc3ccc(F)cc3)(C(=O)OC)[C@@H]12 | 56
Cc1nc(Nc2ccccc2)c2oc3ccc(Cl)cc3c2n1 | -93*
COc1ccccc1CNc1ccc(Br)cn1 | -113*
COc1cccc(C(=O)NCc2ccc(-c3nc4ccccc4s3)cc2)c1 | -109*
COc1ccc(-c2cn3c(C)c(C(=O)Nc4cccc(NC(C)=O)c4)sc3n2)cc1 | -100*
COc1cccc(-c2nnc(NC(=O)C3CCCCC3)o2)c1 | -96*
CCc1nc(SCc2ccc(Cl)cc2)n[nH]1 | -49*
Cc1cccc(C)c1NC(=O)/C(C#N)=C/c1ccc(-c2ccc(C(=O)O)cc2)o1 | -127*
CC1Cc2cc(S(=O)(=O)NCc3ccccc3)ccc2N1C(=O)C1CC1 (stereo unspecified) | -65*
COc1ccc(-c2nsc(SCC(=O)Nc3ccc4c(c3)OCO4)n2)cc1 | -109*
CN(C)S(=O)(=O)c1ccc(C(=O)Nc2ccc3c(c2)CCC3)cc1 | -93*
FC(F)(F)c1ccc(NCc2ccccn2)nc1 | -167*
CCCNC(=O)C(=O)Nc1ccc(N(C)C)cc1 | -126*
CCOC(=O)c1nnc2cc(-c3ccc(Br)cc3)nn2c1C | -114*
CCc1ccccc1NC(=O)c1ccc(-n2c(C)ccc2C)cc1 | -98*
O=C(CC(Nc1ccccc1)C(=O)O)c1ccccc1 (stereo unspecified) | -124*
CCc1ccc2c(c1)C1(C(=O)N2)N2CCCC2C(C(=O)c2ccc3ccccc3c2)C12C(=O)Nc1ccccc12 (stereo unspecified) | -127*
Cc1cccc2sc(NC(=O)c3ccc(OCC4CCCO4)cc3)nc12 (stereo unspecified) | -144*
Cn1cc(C(=O)c2ccc(Cl)cc2Cl)cc1C(=O)N/N=C(\N)COc1ccc(Cl)cc1Cl | 65
COc1ccccc1NC(=O)C(=O)c1cn(CC(=O)N2CCOCC2)c2ccccc12 | -119*
COc1ccc(/C=C/C(=O)c2c(O)cc(C)oc2=O)c(OC)c1 | -230*
Cc1cc(N2CCN(C)CC2)nc2ccc(NC(=S)NCCC(C)C)cc12 | -86*
O=C(Cn1cc(SCc2ccccc2Cl)c2ccccc21)N1CCOCC1 | -163*
COCCCNC(=O)c1ccc(Cn2c(=O)c3ccccc3n(Cc3ccccc3C#N)c2=O)cc1 | 55
SMILES | aSyn 5UTR act
Cc1ccc(N=C/C(C(=O)C(F)(F)F)=C(\O)c2ccco2)cc1Cl | -184*
Cc1ccc(C2CC(c3ccco3)=NN2S(C)(=O)=O)cc1 (stereo unspecified) | -63*
O=C(CCC1CCCN(C(=O)c2ccc3c(c2)OCCO3)C1)NCc1ccccc1F (stereo unspecified) | -66*
Cc1ccc2nc(SCC(=O)Nc3ccc4sc(C)nc4c3)c(C#N)cc2c1 | -129*
COc1ccc(/C=c2/sc3n(c2=O)C(c2ccccc2OC)C2=C(N=3)c3ccccc3CC2)cc1O (stereo unspecified) | 94
COc1cccc(-c2nnc(-c3ccc(C(F)(F)F)cc3)o2)c1 | -145*
CCCCc1noc2c1/C(=N\O)CC(c1ccccc1)C2 (stereo unspecified) | -77*
O=C1C(C=Nc2ccccc2)=C(O)c2ccccc21 | -78*
O=C(/C(=C(\O)c1ccccc1)c1nc2ccccc2[nH]1)c1ccccc1 | -108*
CCCc1ccc(-c2cc(C(=O)NC3=NCCS3)c3ccccc3n2)cc1 | -191*
Cc1csc(=N)n1-c1ccc(Cl)cc1 | -144*
CCCC(=O)Nc1ccc2nc(SCC(=O)Nc3ccc(N4CCOCC4)c(Cl)c3)sc2c1 | -150*
Cc1cccc(NC(=O)CCOc2ccccc2)c1 | -74*
CCC1CCCCN1C(=O)CCCOc1ccccc1 (stereo unspecified) | -113*
O=C(NN=C1c2ccccc2-c2ccccc21)c1ccccn1 | -134*
Clc1ccccc1OCc1nc(-c2ccc(Br)o2)no1 | -83*
Cc1c(C(=O)NCCCN2CCOCC2)oc2c1C1(CCC2)SCCS1 | -70*
Oc1ccccc1C1CC(c2cccs2)=NC(c2cccc(Br)c2)N1 (stereo unspecified) | -87*
CCOc1ccccc1/C=C/C(=O)c1ccc(Cl)cc1 | -80*
COc1ccc(-c2nnc3sc(C4CCCCC4)nn23)cc1OC | 65
Cc1ccc(C(=O)Nc2ccccc2OC(F)F)cc1 | -62*
COC(=O)c1ccc(NC(=O)C2CCCO2)cc1 (stereo unspecified) | -64*
Brc1ccc(-c2nc(N/N=C/c3cccnc3)c3ccccc3n2)cc1 | -92*
COc1ccc(-c2nn(-c3ccccc3)cc2CO)cc1 | -86*
O=C(c1nc2ccccc2s1)N1CCSCC1 | -92*
SMILES | aSyn 5UTR act
CCOC(=O)C1=C(N)n2c(s/c(=C/c3ccco3)c2=O)=C(C(=O)OC)C1c1ccco1 (stereo unspecified) | -66*
O=C(NCc1cccs1)Nc1cccc(Cl)c1 | -120*
CCOC(=O)c1cc(-c2ccc(N)cc2)sc1N | -76*
Cc1ccc(Cn2ccc(NC(=O)c3nn(C)cc3Cl)n2)cc1 | -112*
CC(=O)Oc1ccc(-c2csc(Nc3cccc(C)n3)n2)cc1 | -250*
CC(C)COc1ncnc2c1sc1nc3c(cc12)COC(C)(C)C3 | -117*
CCOC(=O)Cn1ncc(-c2ccccc2)c1N | -129*
Cc1ccc(/C=C/c2nnc(-c3ccc(C)cc3)o2)cc1 | -69*
Cc1ccc(NC(=O)COc2ccc3c(c2)CCC3)nc1 | -98*
COc1ccc(C(=O)CCNc2ccc(F)cc2)cc1 | -114*
Clc1ccc(-n2nnc(-c3cccnc3Cl)n2)cc1Cl | -109*
Cc1ccc(NC(=O)c2ccc3c(c2)OCCO3)cc1C | 74
Brc1ccc(Sc2cnc3ccccc3n2)cc1 | -77*
